SMILES strings stand for the structures. The campaign covered roughly 340,000 compounds. About 2,500 (0.74%) were called active. This is one part of a sample in which actives are shown more often than they occur. A number with no mark means an inactive call.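 The calls were made as follows: active = inhibition above about 55% (limit read from the data); inactive = the rest.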

This assay is described as follows: Gli-Sufu pathway antagonists, primary screen, luciferase luminescence, Sufu-KO-LIGHT cells, uHTS (AID 588413).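 Also: 0% = DMSO-treated cells and 100% = wells with medium but no cells.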 The settings on record: Sufu-KO-LIGHT fibroblasts, Gli luciferase reporter luminescence; at 5 µM; stronger effect = higher value. (In general: A reporter such as luciferase makes a cellular process visible.)
One may read the inhibition as the change of the read-out against control, counted positive when it falls. For `COC(C[C@@H](O)C[C@H](O)[C@H](C)OCc1ccccc1)OC`, the inhibition is 7.28%.
In the case of `CSc1ncccc1C(=O)Nc1ccc2c(c1)OCO2`, the inhibition was -2.99%.
`COc1cc(OC)nc(N/N=C(\c2ccccc2)c2ccncc2)n1`: the inhibition was 7.9%.
With `CCCOc1ccc(Cc2c(O)nc(SC)[nH]c2=O)cc1C`, the inhibition was -2.99%.
`Nc1ccc(C(=O)N2CCN(S(=O)(=O)c3ccc(Cl)cc3)CC2)cc1[N+](=O)[O-]`: the inhibition is 98.7% (active).
Take `C=CCC1(CC=C)CCCN1C(=O)c1cc(COc2ccc(-n3cncn3)cc2)on1`: the inhibition was 77.8% (active).
Consider `CCCCNc1nc2c(c(=O)n(C)c(=O)n2C)n1Cc1cccc(OC)c1`, for which the inhibition is 73.1% (active).
As for `CCOc1ccc(-n2c(O)c(/C=N/Nc3nc(C)cc(C)n3)c3ccccc3c2=O)cc1`, the inhibition was 61.7% (active).
With `CCCc1nnc(SCC(=O)Nc2ccc(C(=O)OCC)cc2)o1`, the inhibition is -7.14%.
For `COc1c(O)ccc2c1CN1CCc3cc4c(cc3C1C2)OCO4` (stereo not drawn) the value was -25.1%; for `CCN(CC(=O)Nc1cc(Cl)ccc1C)C(=O)CSCc1ccc(C)cc1`, 62.8% (active).
As for `CCCOc1ccc(Cn2c(O)cc(=O)[nH]c2=O)cc1`, the inhibition was 9.29%.
Consider `CCCCCCCCn1c2c(c(=N)c3c1CCC3)CCCC2`, for which the inhibition is 89.4% (active).
For `Cc1cc(C(=O)NC2CC(C)(C)Cc3c2cnn3-c2ccccc2)n[nH]1` (stereo not drawn) the value was 7.64%; for `Cc1ccc(C(CC(=O)O)NC(=O)c2ccc(S(=O)(=O)N3CCCC3)cc2)cc1` (stereo not drawn), -3.63%.
`Oc1ccc(/C=N/Nc2ccc(C(F)(F)F)cn2)cc1O`: the inhibition was 75.1% (active).
Next, `CNC(=S)N1CCN(c2ccccn2)CC1`: 2.59%; `COc1ccc2sc(-c3ccc(N(C)C)cc3)c(C#CCO)c2c1`: -3.68%.
For `COc1ccccc1N(CC(=O)Nc1ccccc1C(=O)N1CCCC1)S(C)(=O)=O`, the inhibition was -5.37%.
Consider `Oc1ccc2ccccc2c1N=Nc1nccs1`, for which the inhibition is 75.4% (active).
In the case of `COc1ccc(C2=NS(=O)(=O)N(C)C(C(=O)N3CCCCC3)=C2)cc1`, the inhibition was 14.7%.
`O=[N+]([O-])c1ccc(C=NN=Cc2ccc([N+](=O)[O-])cc2)cc1`: the inhibition was -0.85%.
Take `O=C1CCCCN1CCCC(=O)N1CCCC(Nc2ccc(F)cc2)C1` (stereo not drawn): the inhibition is 45.4%.
`Cc1onc(C(=O)NCc2ccc(F)cc2)c1[N+](=O)[O-]`: the inhibition was 3.05%.
As for `N#Cc1ccc(CN2CCN(CC(=O)Nc3ccccc3C(=O)NC3CC3)CC2)cc1`, the inhibition was -0.74%.
`COc1ccccc1-c1nnc2n1N=C(c1ccc(OC(F)F)c(OCC3CC3)c1)CS2`: the inhibition was 23.1%.
For the molecule `O=C(OC1CCOC1=O)c1ccc(-c2nc3ccccc3s2)s1` (stereo not drawn), the inhibition is -21%.
With `C=CCOc1nc2c(c(=O)n(C)c(=O)n2C)n1Cc1ccc(Cl)cc1Cl`, the inhibition was 62% (active).
For the molecule `CNCC(O)CN1CCN(c2ccccc2OC)CC1` (stereo not drawn), the inhibition was 2.51%.
For the molecule `COc1cccc(/C=N/Nc2ncc(C(F)(F)F)cc2Cl)c1O`, the inhibition is 59.1% (active).
Consider `COc1ccccc1N1CCN(C(=O)c2c(-c3c(Cl)cccc3Cl)noc2C)CC1`, for which the inhibition was -1.94%.
Consider `CN(C)c1ccc(CSc2ccccc2)cc1`, for which the inhibition is -50.9%.
Regarding `COCCn1c(CN(Cc2ccccc2)Cc2ccccc2)nc2c1c(=O)n(C)c(=O)n2C`, the inhibition is 9.35%.
Regarding `CCNC(=S)NNC(=O)c1ccc2ncccc2c1`, the inhibition is -4.73%.
For `NC(=O)C1CCN(C(=O)c2cc(S(=O)(=O)N3CCN(c4ccccc4)CC3)ccc2Cl)CC1` the value was 3.01%.
In the case of `Cc1cc(C(=O)NCCc2ccc(Cl)cc2)n(-c2ccccc2)n1`, the inhibition was -16.3%.
`CCOC(=O)c1ccccc1NC(=O)c1c(N)n(C)c(=O)[nH]c1=O`: the inhibition was 5.02%.
`COC(=O)c1ccc(NCc2cc(O)ccc2O)cc1`: the inhibition is 3.08%.
Turning to `Cn1c(=O)n(C)c2cc(NS(=O)(=O)c3ccc(F)cc3)ccc21`, the inhibition was 0.54%.
For `O=C(CS(=O)(=O)c1cn(Cc2cccc(F)c2)c2ccccc12)N1CCCCC1` the value was 9.01%.
In the case of `COc1cc(-c2nc(S(=O)(=O)c3ccc(Cl)cc3)c(N(C)C)o2)cc(OC)c1OC`, the inhibition was 7.51%.
For the molecule `Cc1ccc2nc(-c3ccc(Br)cc3)cn2c1`, the inhibition was 20.9%.
Turning to `O=C1/C(=C\Nc2ccccc2)CCN1c1ncccn1`, the inhibition was -39%.
For the molecule `CNS(=O)(=O)c1ccc(NC(=O)C2CC(=O)N(c3ccc(Cl)cc3)C2)cc1` (stereo not drawn), the inhibition was -4%.
In the case of `CNCC(O)c1ccc(O)c(O)c1` (stereo not drawn), the inhibition is -2.95%.
For the molecule `COc1cccc(/C=N/NC(=O)CNC(=O)c2ccc(S(=O)(=O)N3CCOCC3)cc2)c1OC`, the inhibition is 3.3%.
On to `O=C(CSC(=S)N1CCCCC1)c1c(F)cccc1F`, for which the inhibition was -23.9%.
As to `O=C(CCc1ccccc1)Nc1ccnn1C1CCN(Cc2ccc(OCCO)cc2)CC1`, the inhibition was 11.7%.
Next, `O=c1c2cc([N+](=O)[O-])ccc2nc2n1CCC2`: -23.1%; `Cc1cnc(NC(=O)c2ccccn2)s1`: -50.9%.
Consider `COc1cccc(NC(=O)COC(=O)CCOc2ccccc2OC)c1`, for which the inhibition is -1.81%.
Take `Cc1ccc(-c2nc3c(cnn3-c3ccccc3)c(=O)o2)cc1`: the inhibition was 56.1% (active).
Consider `COc1ccc(C(=O)NC2CC(C)(C)Cc3c2cnn3-c2ccccc2)c(OC)c1` (stereo not drawn), for which the inhibition was 14%.
Turning to `O=C(CN(CC1CCCO1)C(=O)CNS(=O)(=O)c1ccc(F)cc1)NCc1ccco1` (stereo not drawn), the inhibition is 0.03%.
With `O=c1c2ccccc2ncn1/N=C/c1ccccc1`, the inhibition was 20.9%.
For `CC1(C)CCSC(/C=C/c2ccccc2)=N1`, the inhibition is 4.7%.
Take `CCOC(=O)N(Cc1ccccc1)C1CC1`: the inhibition is 0.91%.
Take `COC(=O)CNC(=O)c1cc(-c2ccncc2)nc2ccccc12`: the inhibition was -8.23%.

The values are drawn from PubChem BioAssay AID588413 (Sanford-Burnham Center for Chemical Genomics, 2011).
